CF NFkB inh – inhibitors of cystic fibrosis induced NF-kB | KKLEB NF-kB-GFP reporter, PAF-induced, GFP fluorescence overnight | inhibition, % at 5 µM | hit rate 0.86% among 360,000;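 active means at least 50% inhibition at 5 µM, scaled per plate between neutral and stimulator controls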;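 further: PAF is a Pseudomonas aeruginosa culture filtrate used as stimulus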
KKLEB tox – CF airway cell cytotoxicity counter-screen. KKLEB CF airway cells viability, ATPlite luminescence, overnight; hits give low values; cells stimulated with P. aeruginosa culture filtrate. activity change (cytotoxicity), % at 5 µM. hit rate 0.36% among 360,000. AID 602141;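 active means corrected activity change at or below -50% at 5 µM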
Shn3 3UTR inh – Schnurri-3 reporter inhibition in Clone20 osteoblasts. Clone20 osteoblast Shn3 3'UTR firefly luciferase, 24 h. inhibition, % at 12.5 µM. hit rate 0.52% among 360,000;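 active means mean inhibition of at least 75% with every replicate also reaching 75%; inconclusive means mean inhibition at least 75% but some replicate below; inactive means mean inhibition below 75%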
Peg3 prom inh – reduces Peg3 promoter-driven luciferase expression in HeLa; HeLa PEG-Prom luciferase reporter, luminescence, overnight; inhibition, % at 20 µM; hit rate 1.7% among 360,000;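 active means inhibition of at least 50% at 20 µM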
HIF-2a block – blocks HIF-2a reporter activity; hit rate 0.72% among 360,000; inhibition, % at 18.8 µM; 786-0 RCC cells HIF-2a reporter, luciferase luminescence, overnight; AID 624352;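 active means inhibition of the luminescence signal of 40% or more relative to plate controls, in a single-dose primary screen at 18.75 µM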
Each line names hits and unclear results; the compound was inactive in the other large screens. This is a sample that favours compounds with a hit; in the whole collection about 2.6% have one here.

Cc1ccccc1-n1ncc(C(C)NC(=O)c2ccco2)c1C (stereo not drawn)	none
CCc1ccc(C2CC(c3ccccc3)Nc3nc(N)nn32)cc1 (stereo not drawn)	none
COc1cccc(-c2cc(NC=O)c3ncc(-c4cccc(C(=O)N(C)C)c4)n3c2)c1	none
Brc1ccc2ncnc(Nc3ccc(N4CCOCC4)cc3)c2c1	CF NFkB inh 67
CCCCNC(=O)NNC(=O)c1cc(C)on1	none
CCc1ccc(N(CC(=O)NC(C)(C)C)C(=O)CCC(=O)Nc2ccccn2)cc1	none
CC(C)(C)OC(=O)NCc1ccc(CNC(=O)c2[nH]cnc2C(=O)NC2CCN(C(=O)OC(C)(C)C)CC2)cc1	Peg3 prom inh 61
Oc1c(Cl)cc(CN2CCOCC2)c2cccnc12	Shn3 3UTR inh 90.3
CCOC(=O)N1CCN(S(=O)(=O)c2ccc(C(=O)Nc3nc4ccccc4s3)cc2)CC1	none
CC(=O)c1cccc(NC(=O)CCc2nc3sc4c(c3c(=O)[nH]2)CCCC4)c1	none
Cc1ccccc1N=Nc1ccc(O)c2ncccc12	Shn3 3UTR inh inconclusive
COc1cc(CCC(=O)Nc2nnc(-c3cccnc3)s2)cc(OC)c1OC	none
O=C(Nc1nc(-c2ccccn2)cs1)c1ccc2c(c1)OCCO2	none
Nn1c(SCC(=O)NNC(=O)c2ccccc2)nnc1-c1ccccc1F	none
CC(OC(=O)/C=C/c1ccccc1Cl)C(=O)NC1CCCCC1C (stereo not drawn)	none
C=CCn1c(NCCc2ccccc2)nc2c1c(=O)n(C)c(=O)n2C	none
C=CCNc1nc(-c2ccccn2)nnc1-c1ccccc1	Shn3 3UTR inh 91
Cc1ccc(NC(=O)CSc2nnnn2-c2ccc3c(c2)OCO3)cc1C	CF NFkB inh 65, KKLEB tox -54
CN(C)CCCN(C(=O)c1ccc(S(=O)(=O)N2CCCCCC2)cc1)c1nc2cc3c(cc2s1)OCO3	none
O=C(Cc1ccc(Cl)cc1)c1c[nH]c(C(=O)NCc2cccnc2)c1	Peg3 prom inh 102
CC(Oc1ccc(F)cc1)C(=O)Nc1cccc(S(=O)(=O)N(C)c2ccccc2)c1 (stereo not drawn)	none
C=C1C(=O)[C@]23C[C@H]1CCC2[C@@]1(C)C(C[C@@H]3O)[C@](C)(C(=O)OC)CC[C@@H]1O (stereo partly drawn)	CF NFkB inh 90, KKLEB tox -73, Shn3 3UTR inh 99, Peg3 prom inh 100, HIF-2a block 99
O=C(Oc1ccc(Br)cc1C(=O)/C=C/c1ccccc1F)c1ccco1	Peg3 prom inh 50
O=C(c1ccc(S(=O)(=O)c2ccc(Cl)cc2)cc1)N1CCOCC1	none
O=C(Nc1ccc(F)c([N+](=O)[O-])c1)C(=O)c1c(O)[nH]c2ccccc12	none
O=C(NC1CCCCC1)C(c1ccc(F)cc1)N(Cc1cccs1)C(=O)CN1C(=O)c2ccccc2S1(=O)=O (stereo not drawn)	CF NFkB inh 59, KKLEB tox -75
Cc1nc(N2CCN(S(=O)(=O)c3cccc4nonc34)CC2)c2c3c(sc2n1)CCCC3	none
CC(C)C[C@H]1CNC(=S)N1C[C@H]1CCCN1C[C@H](Cc1ccc(O)cc1)N1C[C@H](Cc2ccc(O)cc2)N(CC2CCCCCC2)C1=S	CF NFkB inh 71, KKLEB tox -59, Peg3 prom inh 101
Cc1nnc(SCC(=O)N2CCCC(N3CCN(c4ccc(F)cc4)CC3)C2)o1 (stereo not drawn)	none
CC1CCN(S(=O)(=O)c2ccc(NC(=O)c3ccncc3)cc2)CC1	none
CCCOc1ccccc1N/C(N)=N/c1nc(C)cc(C)n1	none
CCc1nc2ccc(C(=O)NCCc3c[nH]c4ccccc34)cn2c1N(C)CCCc1ccccc1	Peg3 prom inh 60.9
COc1ccc(-c2cc(NC=O)c3ncc(-c4ccc(OC)c(OC)c4)n3c2)cc1OC	Peg3 prom inh 57.5
COc1cccc(/C=N/NC(=O)CSc2nnc(C)n2-c2ccccc2)c1O	none
CC(C)OC(=O)c1ccccc1C(=O)c1ccc(N)c([N+](=O)[O-])c1	none
Cc1cc(C(=O)COc2cccnc2[N+](=O)[O-])c(C)n1-c1ccccc1F	HIF-2a block 50
Nc1ccc(N(c2ccccc2)c2ccc(N)cc2)cc1	CF NFkB inh 87.0
CN1CCN(C(=O)c2ccc(NS(=O)(=O)c3cccc([N+](=O)[O-])c3)cc2)CC1	none
Cc1cc(C)c2cccc(N)c2n1	none
O=C(/C(=C/O)N=Nc1ccccc1)c1ccc(Cl)cc1	CF NFkB inh 63
Cc1ccc(Nc2cc(C)nn2-c2nc(C)cc(=O)[nH]2)cc1	CF NFkB inh 52.2, Peg3 prom inh 108.4, HIF-2a block 40.3
CC[C@H](C)Cc1cn([C@@H](CCCN=C(NC(=O)OC(C)(C)C)NC(=O)OC(C)(C)C)C(=O)NCCCCCCCCCCC(=O)N2CCN(C(=O)OC(C)(C)C)CC2)nn1	Peg3 prom inh 54
O=C(NCC1CCCO1)C(c1cccs1)N(Cc1ccccc1Cl)C(=O)c1ccc(-c2ccccc2)[nH]1 (stereo not drawn)	Peg3 prom inh 80
Nc1nonc1C(=O)NCCNCc1cc(Br)ccc1OCc1ccc(F)cc1	Shn3 3UTR inh 90
O=C(c1ccc(Cl)c(S(=O)(=O)N2CCc3ccccc32)c1)N1CCN(c2ccccc2O)CC1	Peg3 prom inh 69
Cc1cn([C@H]2C[C@H](O)[C@@H](/C=C/C(=O)NCc3cccc4ccccc34)O2)c(=O)[nH]c1=O	CF NFkB inh 81, KKLEB tox -52
